Laboratory results from PubChem BioAssay (NCATS).
*1 amine or outer side, *2 acyl side, *3 side chain or, on linkers, in order; H or OH if unused. Where a SMILES comes first, the peptide text is derived from it. Bridges are numbered along the chain shown (N, C = ends). Roman numbers before positions name the chains, in order. [ ]: non-standard residue; d: D form. ξ: configuration not given here. Actinocin(9to1) = Cc1c2oc3c(C)ccc(C(=O)[*:1])c3nc-2c(C(=O)[*:2])c(N)c1=O; ξNMeV = CNC(C(=O)O)C(C)C; ξV = CC(C)C(N)C(=O)O; Sar = CNCC(=O)O

Assay: qHTS profiling for inhibitors of Plasmodium falciparum (DD2) proliferation (AID 743323)
Conditions: lower = more inhibition; at 28.7 µM (top of the series) unless noted
Method in brief: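 Parasite proliferation measured via DNA-dye fluorescence, as uninfected erythrocytes lack DNA. Cultures at 0.3% parasitemia and 2.5% hematocrit incubated 72 h with compound; signal scaled between vehicle and 0.29 uM artemisinin wells.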

SMILES | activity, percent of control
NC(=O)Nc1cc(-c2ccc(CN3CCOCC3)c(F)c2)sc1C(=O)N[C@H]1CCCNC1 | 1.39%
CC[C@@H](C(=O)O)C1CC[C@H](C)C([C@@H](C)[C@H](O)[C@H](C)C(=O)[C@H](CC)C2O[C@]3(C=C[C@@H](O)[C@]4(CC[C@@](C)(C5CC[C@](O)(CC)[C@H](C)O5)O4)O3)[C@H](C)C[C@@H]2C)O1 (some centres undefined) | -0.726%
CCC1(Cc2ccc(N)cc2)CCC(=O)NC1=O (centres undefined) | 97.2% [at 57.5 µM]
CC(NC(=O)Cc1cc(F)cc(F)c1)C(=O)NC(C(=O)OC(C)(C)C)c1ccccc1 (centres undefined) | 97.7%
Cc1c2oc3c(C)ccc(C(=O)N[C@@H]4C(=O)NC(C(C)C)C(=O)N5CCC[C@H]5C(=O)N(C)CC(=O)N(C)C(C(C)C)C(=O)O[C@@H]4C)c3nc-2c(C(=O)N[C@@H]2C(=O)NC(C(C)C)C(=O)N3CCC[C@H]3C(=O)N(C)CC(=O)N(C)C(C(C)C)C(=O)O[C@@H]2C)c(N)c1=O (some centres undefined) (I: T[ξV]P[Sar][ξNMeV] / II: T[ξV]P[Sar][ξNMeV]; ester I:1-I:C, II:1-II:C; linker I:N-II:N via Actinocin(9to1)) | -1.83%
CCC1(O)CC2CN(CCc3c([nH]c4ccccc34)[C@@](C(=O)OC)(c3cc4c(cc3OC)N(C=O)[C@H]3[C@](O)(C(=O)OC)[C@H](OC(C)=O)[C@]5(CC)C=CCN6CC[C@]43[C@@H]65)C2)C1 (some centres undefined) | 13.7%
O=c1cc(C2=CC=CC3Sc4ccccc4SC23)oc(N2CCOCC2)c1 (centres undefined) | 88.7%
C[C@@H]1CCN(C(=O)CC#N)C[C@@H]1N(C)c1ncnc2[nH]ccc12 | 99.8%
Cc1nnc(C(C)C)n1C1CC2CCC(C1)N2CC[C@H](NC(=O)C1CCC(F)(F)CC1)c1ccccc1 (some centres undefined) | 102%
CNC1CCN(C(Cc2cccc(-c3ccncc3)c2)C(=O)c2sc3c(F)ccc(F)c3c2Cl)CC1 (centres undefined) | 0.386%
CN(NC(=O)CC(=O)NN(C)C(=S)c1ccccc1)C(=S)c1ccccc1 | 4.04% [at 57.5 µM]
O=C(O)CC/C=C\CC[C@H]1[C@@H](N2CCCCC2)[C@@H](O)C[C@@H]1OCc1ccc(-c2ccccc2)cc1 | 86.9%
CCCCCCCCCCCCCCCCCCOP(=O)([O-])OC1CC[N+](C)(C)CC1 | 114% [at 18.4 µM]
COC(=O)C1=C(C)NC(C)=C(C(=O)OCCCN2CCC(c3ccccc3)(c3ccccc3)CC2)[C@H]1c1cccc([N+](=O)[O-])c1 | -0.102%
